Among the data in PubChem BioAssay (NCATS) are Potency, activation and activity change, negative = inhibition values, retold here.

“And” between values parts separate entries of the source, which are not always exact repeats. Equal values may be shown once. Records with an inconclusive call do not appear. Some structures have more than one record in an assay (separate samples or runs), and their calls can disagree. The source made the active and inactive calls. Calls come from the whole dose curve; as a rule, active = well fitted curve in the direction sought with a large enough effect; inconclusive = small, poorly fitted or top-dose-only effect, or another doubt; inactive = no such curve, though single readings can be large; an effect the other way counts as inactive or inconclusive.

Experiment [1] deals with Rap guanine nucleotide exchange factor 3 (Homo sapiens) (UniProt O95398). Description: Confirmatory qHTS for agonist of cAMP-regulated guanine nucleotide exchange factor 3 (EPAC1) (AID 1645881).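 Note: EPAC1 catalysed release of BODIPY-GDP from Rap1B seen as fluorescence loss; 100% = effect of cAMP agonist control; nearly all actives have a fitted effect of over 75% in size.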 In general terms: In qHTS, concentration-response curves come from the screen itself.
Sequence of Rap guanine nucleotide exchange factor 3 (Homo sapiens) (O95398 whole entry, looked up): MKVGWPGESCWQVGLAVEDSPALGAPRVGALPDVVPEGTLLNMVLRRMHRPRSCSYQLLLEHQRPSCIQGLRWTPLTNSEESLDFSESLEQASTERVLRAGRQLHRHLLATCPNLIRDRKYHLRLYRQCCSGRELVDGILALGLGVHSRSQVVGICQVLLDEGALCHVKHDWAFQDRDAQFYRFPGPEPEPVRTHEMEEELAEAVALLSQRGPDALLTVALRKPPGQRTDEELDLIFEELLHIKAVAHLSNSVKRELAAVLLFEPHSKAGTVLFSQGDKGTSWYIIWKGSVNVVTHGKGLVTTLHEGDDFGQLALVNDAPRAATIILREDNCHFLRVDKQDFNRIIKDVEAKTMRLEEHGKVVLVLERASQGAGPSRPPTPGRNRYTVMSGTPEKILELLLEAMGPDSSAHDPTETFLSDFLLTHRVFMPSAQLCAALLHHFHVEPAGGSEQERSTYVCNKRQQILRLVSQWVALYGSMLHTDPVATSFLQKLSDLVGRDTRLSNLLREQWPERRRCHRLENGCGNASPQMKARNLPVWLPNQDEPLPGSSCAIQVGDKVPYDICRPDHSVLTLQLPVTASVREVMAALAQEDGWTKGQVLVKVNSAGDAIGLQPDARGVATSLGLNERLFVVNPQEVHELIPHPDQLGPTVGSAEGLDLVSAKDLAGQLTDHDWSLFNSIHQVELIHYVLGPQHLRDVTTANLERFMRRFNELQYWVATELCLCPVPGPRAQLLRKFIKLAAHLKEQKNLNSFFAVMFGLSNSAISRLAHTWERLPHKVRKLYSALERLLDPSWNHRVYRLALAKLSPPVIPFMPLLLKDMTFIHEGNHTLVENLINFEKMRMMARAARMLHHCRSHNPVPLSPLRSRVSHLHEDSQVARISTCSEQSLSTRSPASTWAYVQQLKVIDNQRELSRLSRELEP
Experiment [2] deals with Rap guanine nucleotide exchange factor 4 (Homo sapiens) (UniProt Q8WZA2). Kind of experiment: Confirmatory qHTS for agonist of cAMP-regulated guanine nucleotide exchange factor 4 (EPAC2) (AID 1645884).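 Note: nucleotide exchange releases bodipy-GDP from Rap1 and this lowers its fluorescence; % is set by controls: 0 for no effect and ±100 for the full control effect; nearly all actives have a fitted effect of over 65% in size.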
Sequence of Rap guanine nucleotide exchange factor 4 (Homo sapiens) (Q8WZA2 whole entry, looked up): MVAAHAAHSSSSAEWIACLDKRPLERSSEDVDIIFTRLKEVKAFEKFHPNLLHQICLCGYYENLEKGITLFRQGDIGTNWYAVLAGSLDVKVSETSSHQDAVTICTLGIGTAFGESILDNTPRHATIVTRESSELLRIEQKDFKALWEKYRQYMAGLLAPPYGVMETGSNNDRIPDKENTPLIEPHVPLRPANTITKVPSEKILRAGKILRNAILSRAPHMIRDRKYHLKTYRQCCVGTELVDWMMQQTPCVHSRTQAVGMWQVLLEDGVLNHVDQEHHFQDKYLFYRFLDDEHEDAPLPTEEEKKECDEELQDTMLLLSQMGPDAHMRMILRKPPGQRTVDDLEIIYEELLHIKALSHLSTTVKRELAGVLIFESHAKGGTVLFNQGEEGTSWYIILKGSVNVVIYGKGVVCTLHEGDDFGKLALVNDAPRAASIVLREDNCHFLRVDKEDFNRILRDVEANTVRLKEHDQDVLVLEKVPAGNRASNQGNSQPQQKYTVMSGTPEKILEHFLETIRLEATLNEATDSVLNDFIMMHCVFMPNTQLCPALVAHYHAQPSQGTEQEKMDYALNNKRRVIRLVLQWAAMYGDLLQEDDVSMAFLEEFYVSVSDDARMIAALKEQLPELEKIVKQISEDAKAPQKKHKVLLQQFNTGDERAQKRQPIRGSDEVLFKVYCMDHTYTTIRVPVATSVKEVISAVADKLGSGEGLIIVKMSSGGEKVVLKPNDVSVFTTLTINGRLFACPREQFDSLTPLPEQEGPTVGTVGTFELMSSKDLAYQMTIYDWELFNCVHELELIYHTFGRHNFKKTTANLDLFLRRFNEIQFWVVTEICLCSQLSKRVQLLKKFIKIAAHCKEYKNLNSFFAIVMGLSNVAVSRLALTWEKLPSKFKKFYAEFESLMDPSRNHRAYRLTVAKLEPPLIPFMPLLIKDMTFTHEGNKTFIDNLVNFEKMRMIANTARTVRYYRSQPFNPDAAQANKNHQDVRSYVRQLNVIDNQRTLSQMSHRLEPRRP
Experiment [3] has the same target. Kind of experiment: Confirmatory qHTS for antagonist of cAMP-regulated guanine nucleotide exchange factor 4 (EPAC2) (AID 1645885). For activity change, negative = inhibition: % is set by controls: 0 for no effect and ±100 for the full control effect. Note: nearly all actives have a fitted effect of over 25% in size. Note: potency is the fitted concentration of half-maximal effect.
In experiment [4] the target is Rap guanine nucleotide exchange factor 3 (Homo sapiens) (UniProt O95398). Description: Counterscreen qHTS for antagonist of cAMP-regulated guanine nucleotide exchange factor 3 (EPAC1) (AID 1645888). Note: % of control where 0% means no effect. The method in brief: (§1)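 Measured: fluorescence of BODIPY-GDP bound to Rap1B, which falls as exchange proceeds. Conditions include 50 uM competing GDP, 5 and 30 min reads, and a later cAMP challenge for antagonist detection.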
(In general: A counterscreen serves to expose hits that act by an unwanted route or on another target.)

The target is the same in experiment [5]. Description: Counterscreen qHTS for agonist of cAMP-regulated guanine nucleotide exchange factor 3 (EPAC1) (AID 1645889). Note: % of control where 0% means no effect; nearly all actives have a fitted effect of over 40% in size. Put shortly:
as §1

With `CCCCC(CC)COC1(c2ccccc2)OC(=O)c2ccccc21` (stereo not given), the Potency result in experiment [1], in experiment [2], in experiment [3], in experiment [4] and in experiment [5] was “inactive” each time.

For the compound `Cc1cc(-c2ccc(C(C)C)c(S(=O)(=O)N3CCC(C)CC3)c2)on1`, the Potency entry in experiment [1] and in experiment [3] was “inactive” throughout. In addition, the activation in experiment [2] was 8.04% [at 17.1 µM, percent relative to cAMP agonist control] (inactive); in experiment [5], 0.648% [at 30.8 µM] (inactive). Also, the activity change, negative = inhibition in experiment [4] is -17.5% [at 30.8 µM] (inactive).

In the case of `Cc1cc(C(=O)Cn2ncc(Cl)c(Cl)c2=O)c(C)n1CC(F)(F)F`, the Potency entry in experiment [1] and in experiment [3] was “inactive” in each case. The activation was 1.17% [at 17.1 µM, percent relative to cAMP agonist control] (inactive) in experiment [2] and 8.2% [at 30.8 µM] (inactive) in experiment [5]. For the same compound, in experiment [4], the activity change, negative = inhibition was -8.86% [at 30.8 µM] (inactive).

`Cc1nn(-c2ccccc2)c(C)c1-c1cc(C(=O)N/N=C/c2ccc(O)cc2)[nH]n1`: the Potency result in experiment [1] and in experiment [3] was “inactive” each time. The activation in experiment [2] is -7.34% [at 17.1 µM, percent relative to cAMP agonist control] (inactive); in experiment [5], 9.11% [at 30.8 µM] (inactive). Further, in experiment [4], the activity change, negative = inhibition is -7.56% [at 30.8 µM] (inactive).

With `COC(=O)c1ccc2nc(-c3ccco3)c(Cc3ccc(OC)cc3C)n2c1`, the Potency result in experiment [1], in experiment [2], in experiment [3], in experiment [4] and in experiment [5] was “inactive” throughout.

In the case of `C=CCc1ccccc1OCCSc1nc(-c2ccccc2F)nc2cc(=O)[nH]n12`, the Potency entry in experiment [1], in experiment [2], in experiment [3], in experiment [4] and in experiment [5] was “inactive” throughout.

Turning to `COC(=O)c1ccc2nc(-c3ccco3)c(Cc3ccccc3)n2c1`, the Potency entry in experiment [1] and in experiment [3] was “inactive” throughout. Moreover, the activation was 7.95% [at 17.1 µM, percent relative to cAMP agonist control] (inactive) in experiment [2] and 10% [at 30.8 µM] (inactive) in experiment [5]. Also, in experiment [4], the activity change, negative = inhibition was -11.9% [at 30.8 µM] (inactive).

Regarding `O=C(O)CCc1ccc(-c2ccc(Br)cc2)n1-c1ccc(O)cc1`, the Potency result in experiment [1], in experiment [2], in experiment [4] and in experiment [5] was “inactive” throughout. Moreover, the Potency in experiment [3] was 42.6 µM (active).

Take `O=C1C=C(NCc2ccccc2)c2ccccc2C1=O`: the Potency result in experiment [1], in experiment [2], in experiment [4] and in experiment [5] was “inactive” throughout. Further, the Potency in experiment [3] was 15.1 µM (active).

For the compound `COc1ccc2[nH]cc(S(=O)(=O)c3ccc(C)cc3)c2c1`, the Potency entry in experiment [1], in experiment [2], in experiment [4] and in experiment [5] was “inactive” throughout. Also, in experiment [3], the Potency is 21.3 µM (active).

Take `CCOC(=O)C1=C(C)NC(C)=C(C(=O)OCC)C1c1ccc([N+](=O)[O-])s1`: the Potency result in experiment [1], in experiment [2], in experiment [4] and in experiment [5] was “inactive” in each case. Moreover, the Potency result in experiment [3] was “inactive and 42.6 µM (active)”.

For `Cc1ccccc1CN(C)CC(=O)Nc1c(C)cccc1C(C)C`, the Potency entry in experiment [1] and in experiment [3] was “inactive” throughout. The activation was 7.02% [at 17.1 µM, percent relative to cAMP agonist control] (inactive) in experiment [2] and -4.69% [at 30.8 µM] (inactive) in experiment [5]. For the same compound, the activity change, negative = inhibition in experiment [4] is -6.66% [at 30.8 µM] (inactive).

Regarding `CCCCC[C@@H](C)N1C[C@@H](COCc2ccccc2)Oc2cc(N3CC[C@H](O)C3)ccc2S1(=O)=O`, the Potency result in experiment [1] and in experiment [3] was “inactive” each time. In addition, the activation in experiment [2] was -2.04% [at 17.1 µM, percent relative to cAMP agonist control] (inactive); in experiment [5], 2.97% [at 30.8 µM] (inactive). Further, in experiment [4], the activity change, negative = inhibition is -7.58% [at 30.8 µM] (inactive).

Take `COc1ccccc1C1CC(=O)Oc2cc(C)c(Cl)cc21` (stereo not given): the Potency entry in experiment [1], in experiment [2], in experiment [4] and in experiment [5] was “inactive” each time. For the same compound, in experiment [3], the Potency was 9.53 µM (active).

Turning to `Clc1ccc(CON/C=N/c2ncnc3sccc23)cc1`, the Potency entry in experiment [1] and in experiment [3] was “inactive” each time. The activation is 8% [at 17.1 µM, percent relative to cAMP agonist control] (inactive) in experiment [2] and 11.3% [at 30.8 µM] (inactive) in experiment [5]. Further, the activity change, negative = inhibition in experiment [4] was -10% [at 30.8 µM] (inactive).

On to `CCCN1C(=O)c2ccccc2NC1c1ccc(OC)c(CSc2ccccn2)c1` (stereo not given), for which the Potency entry in experiment [1], in experiment [2], in experiment [3], in experiment [4] and in experiment [5] was “inactive” throughout.

Turning to `O=C(O)CN1C(=O)/C(=C\C(Br)=C\c2ccccc2)SC1=S`, the Potency result in experiment [1] and in experiment [3] was “inactive” in each case. The activation in experiment [2] is 6.32% [at 17.1 µM, percent relative to cAMP agonist control] (inactive); in experiment [5], 8.49% [at 30.8 µM] (inactive). Further, the activity change, negative = inhibition in experiment [4] was 0.657% [at 30.8 µM] (inactive).

With `Cc1ccc(NC(=O)CN2C(=O)S/C(=C/c3ccc(O)c([N+](=O)[O-])c3)C2=O)cc1C`, the Potency entry in experiment [1], in experiment [2], in experiment [3], in experiment [4] and in experiment [5] was “inactive” throughout.

As for `O=C(Nc1cccc([N+](=O)[O-])c1)c1ccc2c(c1)C(=O)N(c1ccccn1)C2=O`, the Potency entry in experiment [1] and in experiment [3] was “inactive” each time. Also, the activation in experiment [2] was 10.8% [at 17.1 µM, percent relative to cAMP agonist control] (inactive); in experiment [5] it was 12.1% [at 30.8 µM] (inactive). Also, in experiment [4], the activity change, negative = inhibition was -7.46% [at 30.8 µM] (inactive).

For the compound `CCOC(=O)c1c(C)oc2nc(C)nc(N(CC(C)C)CC(C)C)c12`, the Potency entry in experiment [1], in experiment [2], in experiment [3], in experiment [4] and in experiment [5] was “inactive” in each case.

Regarding `O=C(O)COc1ccc(/C=N/NC(=O)c2ccc(-c3csc(Nc4ccc(Cl)cc4)n3)cc2)cc1`, the Potency result in experiment [1], in experiment [2], in experiment [3], in experiment [4] and in experiment [5] was “inactive” each time.
